Test results taken from PubChem BioAssay (NCATS).
Records with an inconclusive call do not appear. Values without a mark were called inactive. The source made the active and inactive calls. Unless noted, calls follow the shape of the dose curve; as a rule, active = well fitted curve in the direction sought with a large enough effect; inconclusive = small, poorly fitted or top-dose-only effect, or another doubt; inactive = no such curve, though single readings can be large; an effect the other way counts as inactive or inconclusive. Where a SMILES comes first, the peptide text is derived from it. [ ]: non-standard residue; d: D form. ξ: configuration not given here. ξLac(3-iPr) = CC(C)CC(O)C(=O)O; NMeV = CN[CH](C(=O)O)C(C)C; NMeA = CN[CH](C)C(=O)O; βAla = NCCC(=O)O

Assays:
[1] = system: Zika virus NS2B-NS3 protease (unlinked complex); experiment: Primary screen GU Rhodamine qHTS for Zika virus inhibitors: Unlinked NS2B-NS3 protease assay (AID 1347159); also: % is scaled to controls: 0 for no effect and ±100 for the full control effect; nearly all actives have a fitted effect of over 60% in size
Summary of the method: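 Unlinked NS2B/NS3, 25 nM; Rhod110 peptide, 1.5 microM; compounds, up to 114 microM. Reaction run 15 min at RT in 10 mM Tris-HCl pH 8.0, 0.01% Tween 20; kinetic fluorescence change fitted with a 4-parameter Hill model.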

[2] = Primary qHTS for inhibitors of nuclear receptor binding SET domain protein 2 (NSD2) in an isogenic RCH-ACV NSD2 p.E1099K mutant (9B) (AID 1645876); also: nearly all actives have a fitted effect of over 70% in size; also: potency is read from the fitted curve at half-maximal effect
[3] = Primary qHTS for inhibitors of nuclear receptor binding SET domain protein 2 (NSD2) in an RCH-ACV wild type WT cells (2C) (AID 1645877); also: nearly all actives have a fitted effect of over 70% in size; also: potency is read from the fitted curve at half-maximal effect
CRL-7250 [4] = experiment: Cytotoxic Profiling of Annotated Libraries Using Quantitative High-Throughput Screening (AID 1296008); details: Five cell lines viability, CellTiter-Glo ATP luminescence, 48-72 h; max response: active compounds read low; also: nearly all actives have a fitted effect of over 60% in size; also: potency is read from the fitted curve at half-maximal effect; as to max response: % is scaled to controls: 0 for no effect and ±100 for the full control effect
Summary of the method: (§1)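 Compounds were pin-transferred onto cells and incubated 48 or 72 hr at 37 degree Celsius, 95% humidity. CellTiter-Glo was added, plates sat 10 min at room temperature, then ATP-coupled luminescence was imaged as the viability read-out.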

CRL-7250 [5] = experiment: qHTS assay to identify novel small-molecules to repurpose for Merkel cell carcinoma treatment (AID 1296009); details: MCC and control cell lines, CellTiter-Glo viability, 72 h; series mostly up to 92 µM; also: nearly all actives have a fitted effect of over 60% in size
Summary of the method: (§2)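 Viability readout: ATP luminescence (CellTiter-Glo) after 72 hr drug exposure at 37 degree celsius. Dose-response format was 8 points for NPC and 11 points for MIPE; data normalized to in-plate controls.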

HeLa = experiment: Primary qHTS to identify gynecologic anti-cancer compounds using libraries of approved drugs and bioactive compounds (AID 1345084); details: Gynecologic cancer cell panel viability, ATPlite luminescence, 48 h; series mostly up to 57.5 µM; also: nearly all actives have a fitted effect of over 55% in size; also: potency is read from the fitted curve at half-maximal effect; as to activity change, negative = cytotoxicity: % is scaled to controls: 0 for no effect and ±100 for the full control effect
Summary of the method: (§3)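 Cytotoxicity screen measuring ATP content by luciferase luminescence. Each compound is applied at five concentrations for 48 h at 37 C with 5% CO2.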

SKOV3 = experiment: as above; details: Gynecologic cancer cell panel viability, ATPlite luminescence, 48 h; series mostly up to 57.5 µM
Summary of the method: as §3

[6] = P-glycoprotein substrates identified in KB-8-5-11 adenocarcinoma cell line, qHTS therapeutic library screen (AID 1346987); also: nearly all actives have a fitted effect of over 65% in size; also: potency is read from the fitted curve at half-maximal effect
Summary of the method: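 Luminescence from CellTiter-Glo, read 5 min after addition, quantified survival of KB-8-5-11 (P-gp-overexpressing) cells exposed to compounds for 72 h. AC50 was derived from concentration-response curves.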

[7] = molecular target: Cytochrome P450 2C9 (Homo sapiens) (UniProt P11712); experiment: Cytochrome P450 family 2 subfamily C member 9 (CYP2C9) small molecule antagonists: luciferase biochemical (cell-free) qHTS assay (AID 1645842; active = well fitted curve in the direction sought with a large enough effect in the repeat runs; an effect the other way counts as inactive or inconclusive; also: potency is read from the fitted curve at half-maximal effect; nearly all actives have a fitted effect of over 55% in size)
Cytochrome P450 2C9 (Homo sapiens), sequence (P11712 whole entry, looked up): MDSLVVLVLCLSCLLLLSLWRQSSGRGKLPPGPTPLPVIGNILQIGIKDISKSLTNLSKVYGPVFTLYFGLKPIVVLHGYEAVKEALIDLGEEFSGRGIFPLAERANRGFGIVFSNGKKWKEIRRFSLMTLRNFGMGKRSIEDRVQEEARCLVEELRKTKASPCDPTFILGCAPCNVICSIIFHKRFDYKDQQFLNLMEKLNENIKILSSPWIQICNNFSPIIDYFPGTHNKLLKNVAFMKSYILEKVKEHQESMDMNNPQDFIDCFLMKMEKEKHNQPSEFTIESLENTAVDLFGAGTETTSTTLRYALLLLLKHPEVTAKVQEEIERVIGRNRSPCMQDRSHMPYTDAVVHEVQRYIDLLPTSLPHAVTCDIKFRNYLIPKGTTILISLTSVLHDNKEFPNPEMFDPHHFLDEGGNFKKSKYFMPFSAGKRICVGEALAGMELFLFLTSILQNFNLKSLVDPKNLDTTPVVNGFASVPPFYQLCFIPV
Summary of the method: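 P450-Glo CYP2C9 system: proluciferin substrate with enzyme in mix containing 0.4% BSA, 10 min at room temperature, then NADPH regeneration solution added and incubated 1 h at 37C. Detection reagent stopped reaction; luminescence read after 20 min as RLU.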

[8] = molecular target: Cytochrome P450 2D6 (Homo sapiens) (UniProt P10635); experiment: Cytochrome P450 family 2 subfamily D member 6 (CYP2D6) small molecule antagonists: luciferase biochemical (cell-free) qHTS assay (AID 1645840; active = well fitted curve in the direction sought with a large enough effect in the repeat runs; an effect the other way counts as inactive or inconclusive; also: potency is read from the fitted curve at half-maximal effect; nearly all actives have a fitted effect of over 55% in size)
Cytochrome P450 2D6 (Homo sapiens), sequence (P10635 whole entry, looked up): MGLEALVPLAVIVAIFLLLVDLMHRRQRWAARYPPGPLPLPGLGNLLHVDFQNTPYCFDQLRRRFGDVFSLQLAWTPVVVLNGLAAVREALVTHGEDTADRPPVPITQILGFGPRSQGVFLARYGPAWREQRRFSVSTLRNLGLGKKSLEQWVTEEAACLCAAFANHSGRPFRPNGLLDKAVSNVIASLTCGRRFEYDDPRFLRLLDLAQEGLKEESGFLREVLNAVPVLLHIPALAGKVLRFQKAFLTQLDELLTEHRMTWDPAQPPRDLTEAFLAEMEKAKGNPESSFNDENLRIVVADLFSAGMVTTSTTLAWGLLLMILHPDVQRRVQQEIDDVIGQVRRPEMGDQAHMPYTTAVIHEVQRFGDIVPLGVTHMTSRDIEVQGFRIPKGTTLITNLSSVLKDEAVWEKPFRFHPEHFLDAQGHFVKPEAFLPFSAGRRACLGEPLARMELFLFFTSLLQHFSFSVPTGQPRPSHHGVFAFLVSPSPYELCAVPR
Summary of the method: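 P450-Glo CYP2D6 system: proluciferin substrate converted by enzyme to luciferin, read by luminescence proportional to activity. Enzyme-substrate mix with compound 10 min at room temperature, then NADPH regeneration 1 h before detection reagent.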

KB-3-1 = experiment: Cytotoxic Profiling of Annotated Libraries Using Quantitative High-Throughput Screening (AID 1296008); details: Five cell lines viability, CellTiter-Glo ATP luminescence, 48-72 h; max response: active compounds read low; also: nearly all actives have a fitted effect of over 60% in size; also: potency is read from the fitted curve at half-maximal effect; as to max response: % is scaled to controls: 0 for no effect and ±100 for the full control effect
Summary of the method: as §1

HACAT = experiment: qHTS assay to identify novel small-molecules to repurpose for Merkel cell carcinoma treatment (AID 1296009); details: MCC and control cell lines, CellTiter-Glo viability, 72 h; at 44.8 µM (top of the series) unless noted; also: nearly all actives have a fitted effect of over 60% in size
Summary of the method: as §2

NIH3T3 = experiment: as above; details: MCC and control cell lines, CellTiter-Glo viability, 72 h; at 44.8 µM (top of the series) unless noted
Summary of the method: as §2

HEK293 = experiment: Cytotoxic Profiling of Annotated Libraries Using Quantitative High-Throughput Screening (AID 1296008); details: Five cell lines viability, CellTiter-Glo ATP luminescence, 48-72 h; max response: active compounds read low; also: nearly all actives have a fitted effect of over 60% in size; also: potency is read from the fitted curve at half-maximal effect; as to max response: % is scaled to controls: 0 for no effect and ±100 for the full control effect
Summary of the method: as §1

## O=C(NCCN1CCC2(CC1)C(=O)NCN2c1cccc(F)c1)c1ccc(F)c(F)c1
[1]
  Potency: inactive
[2]
  Potency: 23 µM (active)
[3]
  Potency: 14.5 µM (active)
CRL-7250 [4]
  outcome: inactive
CRL-7250 [5]
  Potency: inactive
HeLa
  Potency: inactive
SKOV3
  Potency: inactive

## O=C1CN=C(c2cccc(Br)c2)c2oc3ccccc3c2N1
[6]
  Potency: 14.6 µM (active)
[1]
  Potency: inactive
[7]
  Potency: 10.7 µM (active)
[2]
  Potency: 9.16 µM (active)
[3]
  Potency: 6.49 µM (active)
CRL-7250 [4]
  outcome: inactive
CRL-7250 [5]
  Potency: inactive

## OC(CNc1ccccc1)Cn1c2ccc(Br)cc2c2cc(Br)ccc21 (stereo unspecified)
[8]
  Potency: 16.9 µM (active)
[7]
  Potency: 5.35 µM (active)
KB-3-1
  max response: -15.3%
HeLa
  Potency: inactive
SKOV3
  Potency: inactive

## CCC(C)C1NC(=O)C2CCCN2C(=O)C(CC(C)C)OC(=O)CCNC(=O)C(C)N(C)C(=O)C(C(C)C)N(C)C1=O (stereo unspecified) (cyclo([ξLac(3-iPr)]PI[NMeV][NMeA][βAla]); configuration not given here)
[6]
  Potency: inactive
[1]
  Potency: inactive
[2]
  Potency: 2.71 µM (active)
[3]
  Potency: 1.92 µM (active)

## CC(=O)O[C@H]1C(=O)[C@]2(C)C(O)C[C@H]3OC[C@@]3(OC(C)=O)[C@H]2[C@H](OC(=O)c2ccccc2)[C@]2(O)C[C@H](O)C(C)=C1C2(C)C (stereo partly specified)
[6]
  Potency: inactive
[1]
  Potency: inactive
[3]
  Potency: 5.41 µM (active)
SKOV3
  Potency: inactive

## Cc1ccc(-n2nccn2)c(C(=O)N2CCN(c3nc4cc(Cl)ccc4o3)CCC2C)c1 (stereo unspecified)
[1]
  Potency: inactive
[7]
  Potency: 1.34 µM (active)
[2]
  Potency: 16.3 µM (active)
HACAT
  outcome: inactive
NIH3T3
  outcome: inactive
HeLa
  Potency: inactive

## CC(C)C(=O)O[C@H]1[C@@H]2[C@H](C)C(=O)O[C@@H]2C[C@@H](C)[C@@H]2C=CC(=O)[C@]21C
[6]
  Potency: 16.1 µM (active)
[1]
  Potency: inactive
[2]
  Potency: 3.58 µM (active)
[3]
  Potency: 2.84 µM (active)
HEK293
  Potency: 9.04 µM (active)

## C/C1=C/[C@@H](C)C/C=C/[C@H]2[C@@H]3O[C@]3(C)[C@@H](C)[C@H]3[C@H](Cc4c[nH]c5ccccc45)NC(=O)[C@]32C(=O)/C=C\C(=O)[C@@H]1O
[2]
  Potency: 3.99 µM (active)
[3]
  Potency: 0.502 µM (active)
KB-3-1
  Potency: 7.96 µM (active)
HeLa
  Potency: inactive

## CC(C)(O)/C=C/C(=O)[C@](C)(O)[C@H]1[C@H](O)C[C@@]2(C)[C@@H]3CC=C4[C@@H](C[C@H](O)C(=O)C4(C)C)[C@]3(C)C(=O)C[C@]12C
[6]
  Potency: 0.448 µM (active)
[1]
  Potency: inactive
[2]
  Potency: 0.252 µM (active)
[3]
  Potency: 0.142 µM (active)
HEK293
  Potency: 0.709 µM (active)
KB-3-1
  Potency: 0.448 µM (active)
HeLa
  Potency: 2.51 µM (active)
SKOV3
  Potency: 0.794 µM (active)

## N#Cc1ccccc1-c1cc(-c2ccccn2)cn(-c2ccccc2)c1=O
[7]
  Potency: 13.5 µM (active)
[2]
  Potency: inactive
[3]
  Potency: inactive
KB-3-1
  max response: -4.86%
HeLa
  Potency: inactive
SKOV3
  Potency: inactive

## C[C@]12CC[C@H](OC3OC(CO)C(O)C(O)C3OC3OC(CO)C(O)C(O)C3O)C[C@@H]1CC[C@@H]1C2CC[C@]2(C)[C@@H](C3=CC(=O)OC3)CC[C@]12O (stereo partly specified)
[1]
  Potency: inactive
[2]
  Potency: 4.3 µM (active)
KB-3-1
  max response: 6.08%
NIH3T3
  outcome: inactive [at 17.4 µM]
SKOV3
  Potency: inactive

## C[C@@H]1Cc2c(Cl)cc(C(=O)N[C@@H](Cc3ccccc3)C(=O)O)c(O)c2C(=O)O1
[1]
  Potency: inactive
[2]
  Potency: 8.98 µM (active)
[3]
  Potency: 6.36 µM (active)
HACAT
  outcome: inactive
HeLa
  Potency: inactive
SKOV3
  Potency: inactive

## C/C=C(/C)C(=O)O[C@H]1[C@@H]2[C@H](C)C(=O)O[C@@H]2C[C@@H](C)[C@@H]2C=CC(=O)[C@]21C
[1]
  Potency: inactive
[2]
  Potency: 12.7 µM (active)
[3]
  Potency: 10.1 µM (active)
HEK293
  max response: -117%

## CCCCCn1cc(C(=O)Cc2ccccc2OC)c2ccccc21
[1]
  Potency: inactive
[7]
  Potency: 1.9 µM (active)
HeLa
  Potency: inactive
SKOV3
  Potency: inactive

## COc1ccc(CC2C(=O)NC(C)C(=O)N(C)C3Cc4ccc(cc4)Oc4cc(ccc4OC4OC(CO)C(O)C(O)C4O)CC(C(=O)NC(C)C(=O)NC(CCC(=O)O)C(=O)N2C)N(C)C3=O)cc1 (stereo unspecified)
[6]
  activity change, negative = cytotoxicity: -22.7% [at 9.29 µM]
[2]
  Potency: 5.48 µM (active)
[3]
  Potency: 4.88 µM (active)
KB-3-1
  max response: -29.6%
HACAT
  outcome: inactive [at 9.27 µM]
HeLa
  activity change, negative = cytotoxicity: -13.7% [at 11.6 µM]
